Target: PKLR
Test: pooled miR-30 sensor sort-seq; sequence = guide strand
Details: shRNA

Going from TTGCTGATGATCTTGATGCCGT to AATCATCATCTTCTGAGCCAGG, the sensor-assay potency score (higher = more potent) falls from -0.495 to -0.988.

First: ATGGACTTTGCTAAGTCTCTTT
Second: TCGTGGTTCTCAATTTTGCTGA
The sensor-assay potency score (higher = more potent) of the first is lower: -0.987 for the first, -0.424 for the second.

First: TAGATGACAGTTATAGTCTCAG
Second: TCAATTTTGCTGATGATCTTGA
The sensor-assay potency score (higher = more potent) of the first is lower: -0.0862 for the first, 0.666 for the second.

First: ATGCTCTCCAGCATCTGTGTGG
Second: TAATTGGACACAGACTTTCAGG
The sensor-assay potency score (higher = more potent) of the first is lower: -1.11 for the first, -0.61 for the second.

TTGATCATCTCCTTGAGGCGCT gave a sensor-assay potency score (higher = more potent) of 1.07.

Target: PLA2G4A
Test: as above
Details: shRNA

Going from TTTGATAGTCACTTCCAGCATC to TAGTTCTTCATTAATCTCCTCT, the sensor-assay potency score (higher = more potent) rises from -0.254 to 0.214.

Going from TATCTTTTAACTTTCTGTGGTG to TTTGCTTCCAAATAAGTCGGGA, the sensor-assay potency score (higher = more potent) rises from -0.296 to 0.33.

Compared with TGATTCATCATCACTGTCCGAG, TAGTCAGTGAATAACATTCATA is lower in sensor-assay potency score (higher = more potent): 0.0963 for the first, -0.999 for the second.

First: TTCTTCATTAATCTCCTCTGGC
Second: TTTAAAGACATAGCACTCCTTC
The sensor-assay potency score (higher = more potent) of the first is lower: -0.109 for the first, -0.0879 for the second.

Compared with TACAAGGTTGACATATACCAGG, TAAAGCTGAATCACTCACCAAG is higher in sensor-assay potency score (higher = more potent): -0.86 for the first, -0.42 for the second.

Going from TTGTCTGAAAGTCTTCTCCTGA to TATCACATCAATGTTGTTCAGA, the sensor-assay potency score (higher = more potent) falls from 0.182 to 0.0915.
